From the supplement of paper PMC11738630

System: Salmonella enterica serovar Typhimurium 14028s
Test: approximate change in surviving CFU after surface colonization relative to water-only control (log10 CFU/mL change); higher = more surviving bacteria (less inhibition of surface colonization)
Conditions: not stated (Biolog proprietary concentration), surface: plastic 96-well plate, 20-24 h at 25 °C

Compound: O[C@@H]1[C@@H](O)[C@@H](O)CO[C@H]1O [L-Arabinose]
- approximate change in surviving CFU (log10) (Biolog plate: PM1, Biolog well: A2): 0.837

Compound: OC[C@H]1OC(O)[C@@H](O)[C@@H](O)[C@@H]1O (stereo partly drawn) [D-Mannose]
- approximate change in surviving CFU (log10) (Biolog plate: PM1, Biolog well: A11): 1.93

Compound: OC[C@@H](O)[C@@H](O)[C@H](O)[C@@H](O)CO [D-Sorbitol]
- approximate change in surviving CFU (log10) (Biolog plate: PM1, Biolog well: B2): 1.61

Compound: OC[C@H]1O[C@H](O[C@H]2[C@H](O)[C@@H](O)[C@H](O)O[C@@H]2CO)[C@H](O)[C@@H](O)[C@@H]1O [Maltose]
- approximate change in surviving CFU (log10) (Biolog plate: PM1, Biolog well: C10): 1.57

Compound: OC[C@H]1O[C@@](CO)(O[C@H]2O[C@H](CO)[C@@H](O)[C@H](O)[C@H]2O)[C@@H](O)[C@@H]1O [Sucrose]
- approximate change in surviving CFU (log10) (Biolog plate: PM1, Biolog well: D11): 0.987

Compound: O=C(O)C(O)C(O)C(=O)O (stereo not given) [m-Tartaric Acid]
- approximate change in surviving CFU (log10) (Biolog plate: PM1, Biolog well: E2): 1.04

Compound: Nc1ncnc2c1ncn2[C@H]1C[C@H](O)[C@@H](CO)O1 [2-Deoxy Adenosine]
- approximate change in surviving CFU (log10) (Biolog plate: PM1, Biolog well: E11): 1.37

Compound: O[C@H]1[C@H](O)[C@@H](O)[C@H](O)[C@@H](O)[C@H]1O [myo-Inositol]
- approximate change in surviving CFU (log10) (Biolog plate: PM1, Biolog well: F3): 0.902

Compound: O=C(O)CC(Br)C(=O)O (stereo not given) [Bromo Succinic Acid]
- approximate change in surviving CFU (log10) (Biolog plate: PM1, Biolog well: F6): -0.901

Compound: CCC(=O)O [Propionic Acid]
- approximate change in surviving CFU (log10) (Biolog plate: PM1, Biolog well: F7): -0.987

Compound: O=C(O)CC(CC(=O)O)C(=O)O [Tricarballylic Acid]
- approximate change in surviving CFU (log10) (Biolog plate: PM1, Biolog well: G2): 1.05

Compound: COC(=O)C(C)=O [Methyl Pyruvate]
- approximate change in surviving CFU (log10) (Biolog plate: PM1, Biolog well: G10): 0.0644

Compound: NCC(=O)N1CCC[C@H]1C(=O)O [Glycyl-L-Proline]
- approximate change in surviving CFU (log10) (Biolog plate: PM1, Biolog well: H1): 0.58

Compound: O=C(O)Cc1ccc(O)cc1 [p-Hydroxy Phenyl Acetic Acid]
- approximate change in surviving CFU (log10) (Biolog plate: PM1, Biolog well: H2): -2.12

Compound: OCC1(O)OC[C@@H](O)[C@@H](O)[C@H]1O (stereo partly drawn) [D-Psicose]
- approximate change in surviving CFU (log10) (Biolog plate: PM1, Biolog well: H5): 1.35

Compound: OC[C@H]1OC(O[C@H]2[C@H](O)[C@@H](O)C(O[C@H]3[C@H](O)[C@@H](O)[C@@H](O)O[C@@H]3CO)O[C@@H]2CO)[C@H](O)[C@@H](O)[C@@H]1O (stereo not given in full) [Dextrin]
- approximate change in surviving CFU (log10) (Biolog plate: PM2, Biolog well: A6): 0.665

Compound: OC[C@H]1O[C@H](OC[C@H]2O[C@H](O[C@H]3[C@H](O)[C@@H](O)[C@@H](O)O[C@@H]3CO)[C@H](O)[C@@H](O)[C@@H]2O[C@H]2O[C@H](CO)[C@@H](O)[C@H](O)[C@H]2O)[C@H](O)[C@@H](O)[C@@H]1O [Glycogen]
- approximate change in surviving CFU (log10) (Biolog plate: PM2, Biolog well: A8): 0.944

Compound: OC[C@@H](O)C(O)[C@H](O)CO [D-Arabitol]
- approximate change in surviving CFU (log10) (Biolog plate: PM2, Biolog well: B6): 1.37

Compound: OC[C@@H]1OC(O)[C@@H](O)[C@H](O)[C@H]1O (stereo partly drawn) [L-Glucose]
- approximate change in surviving CFU (log10) (Biolog plate: PM2, Biolog well: C2): 1.22

Compound: OC[C@H]1O[C@H](OC[C@H]2O[C@H](O[C@]3(CO)O[C@H](CO)[C@@H](O)[C@@H]3O)[C@H](O)[C@@H](O)[C@@H]2O)[C@H](O)[C@@H](O)[C@H]1O [D-Raffinose]
- approximate change in surviving CFU (log10) (Biolog plate: PM2, Biolog well: D1): 0.494

Compound: OC[C@H]1O[C@H](OC[C@H]2O[C@H](OC[C@H]3O[C@H](O[C@]4(CO)O[C@H](CO)[C@@H](O)[C@@H]4O)[C@H](O)[C@@H](O)[C@@H]3O)[C@H](O)[C@@H](O)[C@H]2O)[C@H](O)[C@@H](O)[C@H]1O [Stachyose]
- approximate change in surviving CFU (log10) (Biolog plate: PM2, Biolog well: D5): 1.37

Compound: O=C(CO)[C@@H](O)[C@@H](O)[C@H](O)CO [D-Tagatose]
- approximate change in surviving CFU (log10) (Biolog plate: PM2, Biolog well: D6): 0.859

Compound: O=C(O)c1ccc(O)cc1 [4-Hydroxy Benzoic Acid]
- approximate change in surviving CFU (log10) (Biolog plate: PM2, Biolog well: E7): -0.58

Compound: C[C@@H](O)CC(=O)O [b-Hydroxy Butyric Acid]
- approximate change in surviving CFU (log10) (Biolog plate: PM2, Biolog well: E8): -0.215

Compound: O=C(O)[C@H](O)[C@@H](O)[C@H](O)[C@H](O)CO[C@H]1O[C@H](CO)[C@H](O)[C@H](O)[C@H]1O [Melibionic Acid]
- approximate change in surviving CFU (log10) (Biolog plate: PM2, Biolog well: F3): 0.3

Compound: O=C(CO)CO [Dihydroxy Acetone]
- approximate change in surviving CFU (log10) (Biolog plate: PM2, Biolog well: H9): -4.4

Compound: CC(C)[C@@H](N)C(=O)O [D-Valine]
- approximate change in surviving CFU (log10) (Biolog plate: PM3, Biolog well: C9): -0.172

Compound: NO [Hydroxylamine]
- approximate change in surviving CFU (log10) (Biolog plate: PM3, Biolog well: D4): -0.687

Compound: CN [Methylamine]
- approximate change in surviving CFU (log10) (Biolog plate: PM3, Biolog well: D5): -1.05

Compound: CCCCCN [N-Amylamine]
- approximate change in surviving CFU (log10) (Biolog plate: PM3, Biolog well: D6): -0.708

Compound: C[C@H](N)C(=O)N[C@@H](CCC(N)=O)C(=O)O
- approximate change in surviving CFU (log10) (Biolog plate: PM3, Biolog well: H2): 0.0644

Compound: C[C@H](N)C(=O)N[C@H](C(=O)O)[C@@H](C)O
- approximate change in surviving CFU (log10) (Biolog plate: PM3, Biolog well: H7): -0.0215

Compound: CSCC[C@H](NC(=O)CN)C(=O)O
- approximate change in surviving CFU (log10) (Biolog plate: PM3, Biolog well: H11): -0.558

Compound: O=C(O)CCC(=O)O [Succinic Acid]
- approximate change in surviving CFU (log10) (Biolog plate: PM1, Biolog well: A5): 0.515

Compound: C[C@H](O)[C@@H](O)[C@@H](O)[C@H](O)C=O [L-Fucose]
- approximate change in surviving CFU (log10) (Biolog plate: PM1, Biolog well: B4): 1.33

Compound: O=P(O)(O)OC[C@H](O)CO (racemic) [D,L-a-Glycerol-Phosphate]
- approximate change in surviving CFU (log10) (Biolog plate: PM1, Biolog well: B7): 1.31

Compound: OC[C@@H](O)[C@@H](O)[C@H](O)[C@H](O)CO [D-Mannitol]
- approximate change in surviving CFU (log10) (Biolog plate: PM1, Biolog well: B11): 2.19

Compound: O=C(O)CC(O)C(=O)O (racemic) [D,L-Malic Acid]
- approximate change in surviving CFU (log10) (Biolog plate: PM1, Biolog well: C3): 1.05

Compound: O=C(O)CCC(=O)C(=O)O [a-Keto-Glutaric Acid]
- approximate change in surviving CFU (log10) (Biolog plate: PM1, Biolog well: D6): 1.19

Compound: OC[C@H]1O[C@@H](O[C@H]2[C@H](O)[C@@H](O)[C@@H](O)O[C@@H]2CO)[C@H](O)[C@@H](O)[C@H]1O [a-D-Lactose]
- approximate change in surviving CFU (log10) (Biolog plate: PM1, Biolog well: D9): 1.05
